PubChem BioAssay (NCI)
The panel holds about 79,000 compounds, 15% with a hit somewhere; the sample as a whole holds those more often. The source made the active and inactive calls. Cut-off read from the data, not from the text of the source: active = growth inhibition above about 70%; inactive = the rest.

Assay: NCI Yeast Anticancer Drug Screen. Data for the wt2 strain (AID 169);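 note: 0% = growth of vehicle-treated yeast cultures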
Settings: S. cerevisiae wt2 strain growth inhibition, active compounds read high
Protocol: Growth inhibition of yeast strains with defined genetic alterations is measured as a screen for potential anti-cancer activity. Selected strains with alterations in DNA damage repair or cell cycle control were exposed to compounds and growth inhibition was measured relative to vehicle treated controls. The strain used in this assay is wt2

Measured: growth inhibition

Cc1ccc(S(=O)(=O)NNC(=S)Nc2cccc3ccccc23)cc1
inactive: at 1.2 µM -2% | at 3.7 µM -1% | at 11.0 µM 2% | at 33.0 µM 8% | at 100.0 µM 7%

O=C1Nc2ccccc2/C1=C/COc1ccccc1
inactive: at 1.2 µM -2% | at 3.7 µM 1% | at 11.0 µM 15%
active: at 33.0 µM 88% | at 100.0 µM 99%

COc1ccc2sc3cccc(NCCN(C)C)c3c(=O)c2c1
inactive: at 1.2 µM 0% | at 3.7 µM -2% | at 11.0 µM 0% | at 33.0 µM -1% | at 100.0 µM 8%

Cc1cc(I)ccc1N
active: at 33.0 µM 88% | at 100.0 µM 94%
inactive: at 1.2 µM -28% | at 3.7 µM -10% | at 11.0 µM -13%

C/C(=N\O)C1CC2C=C(C#N)C1N(Cc1ccccc1)C2 (stereo not given)
inactive: at 1.2 µM -1% | at 3.7 µM -2% | at 11.0 µM -3% | at 33.0 µM -2% | at 100.0 µM -2%

CC(C)(CN1CCCCC1)C(=O)CC(SCCS(=O)(=O)O)c1ccc(Br)cc1 (stereo not given)
inactive: at 1.2 µM 1% | at 3.7 µM 3% | at 11.0 µM 11% | at 33.0 µM 24% | at 100.0 µM 46%

O=[N+]([O-])CC(SCc1ccccc1)c1ccc2c(c1)OCO2 (stereo not given)
active: at 33.0 µM 97% | at 100.0 µM 97%
inactive: at 1.2 µM 1% | at 3.7 µM 8% | at 11.0 µM 47%

CC1OCC2OC(C)OC(C3C4=C(CC(C)(C)CC4=O)OC4=C3C(=O)CC(C)(C)C4)C2O1 (stereo not given)
inactive: at 1.2 µM -1% | at 3.7 µM 9% | at 11.0 µM 1% | at 33.0 µM 4% | at 100.0 µM 23%
